FLuc inh: Photinus pyralis luciferase inhibition | P08659 | purified P. pyralis luciferase, luminescence, biochemical | hit rate 2.5% among 76,000 | Potency, µM (series often up to 115 µM), hits mostly inhibitors; note: nearly all actives have a fitted effect of over 65% in size
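Biochemical qHTS: compound (6-point titration) added to 10uM D-luciferin plus 10uM ATP in Tris acetate pH 7.5 buffer with Mg, Tween-20 and BSA, then purified enzyme at 10nM; light output imaged.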
NIH3T3 tox: cytotoxic compounds in NIH 3T3 cells; NIH 3T3 viability, CellTiter-Glo ATP luminescence, 48-72 h; Potency, µM (series often up to 96.7 µM), usual class: inhibitors; hit rate 4.3% among 94,000; AID 1345082; note: nearly all actives have a fitted effect of over 55% in size
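Luminescent ATP readout (CellTiter-Glo, 10 min RT) after 48 or 72 hr compound exposure of NIH 3T3 cells seeded at 400 cells/well in 1536-well format; quantitative HTS.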
hNpr1 antagonist: human Npr1 receptor antagonism. P16066. HEK293 hNpr1 GloSensor cGMP, ANP-stimulated luminescence. Potency, µM (doses to about 46.3 µM), hits mostly inhibitors. hit rate 1.6% among 76,000; calls by dose curve; note: nearly all actives have a fitted effect of over 60% in size
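Compound pre-incubated 30 min at room temperature on GloSensor-loaded HEK293 cells stably carrying hNpr1 and the pGS-40F cGMP biosensor. Stimulation uses hNppA at 0.1 nM final; luminescence is taken at baseline and 20 min post-agonist.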
HEK293 tox: HEK 293 cell cytotoxicity; HEK 293 viability, ATP luminescence (CellTiter-Glo), 48-72 h; Potency, µM (series often up to 115 µM), most hits filed as inhibitors; hit rate 6.6% among 94,000; AID 1345083; note: nearly all actives have a fitted effect of over 60% in size
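ATP-coupled CellTiter-Glo luminescence served as viability read-out, recorded 10 min after reagent addition at room temperature. HEK 293 cells, 250 cells/well, had been incubated with pintool-transferred compound for 48 or 72 hr at 37 degree Celsius.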
Numbers stand for hits; i = inactive; ? = inconclusive; nt = no result given. The list is not random: actives were taken first. Their share in the collection is about 11%. Unless noted, calls come from the whole dose curve; as a rule, active = well fitted curve in the direction sought with a large enough effect; inconclusive = small, poorly fitted or top-dose-only effect, or another doubt; inactive = no such curve, though single readings can be large; an effect the other way counts as inactive or inconclusive.

SMILES	FLuc inh	NIH3T3 tox	hNpr1 antagonist	HEK293 tox
CNC(=O)N1CCC(C2CCN(Cc3ccccc3C#N)C2)CC1 (stereo not drawn)	i	i	i	?
COc1ccc(CN2CCNc3cc(-c4ccnc(C)c4)ncc3C2)cc1	?	?	i	89.1µM
CNC(=O)CCn1ncc2cc(OCc3ccccc3-c3cc(Cl)ccc3OC)ccc21	i	?	i	?
O=C(Nc1cnc(-c2ccc(Cl)cc2)nc1)c1ccccc1F	0.79µM	i	i	i
N#Cc1cccc(-c2ccnc(N[C@H]3CO[C@H]4[C@@H]3OC[C@H]4OC(=O)Nc3cccc4ccccc34)n2)c1	i	?	i	22µM
COc1ccc(NC(=O)Cn2c(-c3ccccc3)nc(C)cc2=O)cc1	i	?	i	?
Fc1ccccc1-c1nnc([C@H]2CCN(C3CCOCC3)C2)o1	70.8µM	i	i	i
O=C(C1CCC1)N1CCC(Cc2nc(C3CCOCC3)no2)CC1	i	i	i	?
CN1CC2(CCN(C(=O)NCCc3ccccc3)CC2)CC1C(=O)N1CCOCC1 (stereo not drawn)	i	i	i	i
Cc1ccc(-c2cc3c(=O)n(CCNC(=O)c4cc(F)ccc4F)ccn3n2)cc1C	?	?	i	39.8µM
O=C1NCc2ccccc2CC12CCN(Cc1ccc(F)cc1)C2 (stereo not drawn)	nt	i	nt	?
C=CCOCC(O)CN1CCC(=O)N(CC2CC2)Cc2cc(F)ccc21 (stereo not drawn)	nt	i	nt	?
Cc1nn(-c2ccccc2)c2c1C(C)N(C1CN(C(=O)c3ccc(C(F)(F)F)cc3)C1)C2=O (stereo not drawn)	nt	?	nt	40µM
Cn1cc(CN2CCNc3cc(-c4ccccc4)ncc3C2)cn1	45µM	i	i	?
CC(=O)N1CC[C@H](c2nc3ccc(C(F)(F)F)cc3[nH]2)C1	i	?	i	i
CCOC(=O)C1c2c(OC)ccc3c2C(=CC(C)(C)CO3)CN1Cc1ccccc1 (stereo not drawn)	nt	?	nt	45µM
COc1ccc(C(=O)N[C@@H]2CN(Cc3ccccc3)C[C@H]2CO)cn1	i	?	i	28µM
CNC(=O)c1ccc(CN2CCCC(Nc3ccc(F)cc3)C2)o1 (stereo not drawn)	i	i	i	i
O=C(NC1CCN(c2cc(-c3ccc(Cl)cc3)[nH]n2)C1)c1ccccc1Br (stereo not drawn)	i	35µM	?	28µM
O=C(Cc1ccc(F)cc1)N1CCN(c2nccc(Nc3ccccc3F)n2)CC1	nt	17.8µM	nt	17.8µM
CNC(=O)CCn1ncc2cc(OCc3ccccc3-c3cccc(OC)c3)ccc21	44.7µM	?	i	79.4µM
Cc1ccc(Cn2c(C3CCN(C(=O)c4ccc(C(C)(C)C)cc4)CC3)n[nH]c2=O)cc1	i	28µM	?	25µM
CN1CCNc2cc(-c3ccc(N4CCOCC4)cc3)ncc2C1	i	?	i	?
Cc1cc(C)n(-c2cccc(-c3nc(C4CCOC4)no3)c2)n1 (stereo not drawn)	i	?	i	?
O=C(Cc1cccc(F)c1)NC1CCN(c2cc(-c3ccc(F)cc3)[nH]n2)C1 (stereo not drawn)	i	?	i	?
SMILES	FLuc inh	NIH3T3 tox	hNpr1 antagonist	HEK293 tox
COc1ccc(NC(=O)[C@@H]2C[C@@H](c3cccc(C(F)(F)F)c3)N(C)C2)cc1OC	i	?	i	?
Cc1ccc(-c2noc([C@@H]3Cc4nc[nH]c4CN3Cc3ccccc3)n2)cc1	?	79µM	i	100µM
O=C(NCc1cnccn1)c1ccc(-c2ncc3cnc(-c4cccc(F)c4)cn23)cc1	i	?	i	?
COc1ccc(Nc2ccnc(N3CCN(C(=O)c4ccc(F)cc4)CC3)n2)cc1	nt	13µM	nt	22µM
Cc1ccc(-c2cc(-c3cccnc3)nc3c(C)noc23)c(C)c1	?	?	i	79µM
NCc1ccccc1-c1ccc(O)cc1	nt	i	nt	i
COc1ccccc1NC(=O)Cc1cccn1-c1ccc(Cl)cc1	i	?	i	?
O=C(c1ccccc1)N1CCn2c(nn(-c3cccc(Cl)c3)c2=O)C1	nt	i	nt	i
O=C(NC1CCCC1)c1cccc2c1CCN2S(=O)(=O)c1ccccc1F	i	35.5µM	?	?
O=C(NC1CCCN(Cc2ccc(-c3cncnc3)cc2)C1)c1ccc(Cl)nc1 (stereo not drawn)	nt	i	nt	?
